# According to PubChem BioAssay (NCI):
# This is part of a sample that, as a whole, favours compounds with a hit. Of some 79,000 tested, about 15% had one in any assay. A number with no mark means an inactive call. Calls of active or inactive are those of the source. Cut-off read from the data, not from the text of the source: active = growth inhibition above about 70%; inactive = the rest.
# Key:
# [1] = NCI Yeast Anticancer Drug Screen. Data for the rad52 strain (AID 147);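 note: 0% = growth of vehicle-treated control cultures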; conditions: S. cerevisiae rad52 mutant growth inhibition, stronger effect = higher value
# How it was run: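 Compounds are applied to a genetically defined yeast strain lacking normal DNA damage repair, and inhibition of growth is expressed relative to cultures given vehicle only.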
# [2] = NCI Yeast Anticancer Drug Screen. Data for the wt1 strain (AID 149);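 note: 0% = growth of vehicle-treated wt1 cultures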; conditions: S. cerevisiae wt1 strain (SPY 50644) growth inhibition, stronger effect = higher value
# How it was run: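 Vehicle-normalised growth inhibition; strain wt1; compound exposure.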
# [3] = NCI Yeast Anticancer Drug Screen. Data for the rad50EPP+ strain (AID 151);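 note: 0% = growth of vehicle-treated control cultures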; conditions: S. cerevisiae rad50 mutant strain, stronger effect = higher value
# How it was run: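 Compounds were applied to the rad50EPP+ yeast strain, which bears a defined DNA repair alteration, and growth inhibition was determined relative to vehicle-treated cultures.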
# [4] = NCI Yeast Anticancer Drug Screen. Data for the mgt1 strain (AID 153); conditions: S. cerevisiae mgt1 mutant growth inhibition, stronger effect = higher value
# How it was run: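 Strain: mgt1 yeast, one of a set carrying defined DNA damage repair or cell cycle control alterations. Compound-treated growth compared with vehicle.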
# [5] = NCI Yeast Anticancer Drug Screen. Data for the rad50 strain (AID 155);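 note: 0% = growth of vehicle-only cultures of the same strain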; conditions: S. cerevisiae rad50 strain growth inhibition, stronger effect = higher value
# How it was run: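 A DNA repair-deficient yeast mutant serves as the test organism; compound-induced growth inhibition is calculated against vehicle-treated cells.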
# [6] = NCI Yeast Anticancer Drug Screen. Data for the mec2-1 strain (AID 157); conditions: S. cerevisiae mec2-1 strain, stronger effect = higher value
# How it was run: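 Strain: mec2-1 (DNA repair/cell cycle alteration). Compound exposure, then growth measured; inhibition expressed relative to vehicle.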
# [7] = NCI Yeast Anticancer Drug Screen. Data for the rad14 strain (AID 159);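 note: 0% = growth of vehicle-treated control cultures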; conditions: S. cerevisiae rad14 strain growth inhibition, stronger effect = higher value
# How it was run: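 Vehicle-treated cultures served as the baseline for growth inhibition of a DNA repair-mutant yeast strain exposed to each compound.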
# [8] = NCI Yeast Anticancer Drug Screen. Data for the sgs1 mgt1 strain (AID 161);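 note: 0% = growth of cultures given vehicle only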; conditions: S. cerevisiae sgs1 mgt1 strain, stronger effect = higher value
# How it was run: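 Test agents were incubated with a DNA-repair-mutant yeast strain. Growth was then read and compared against vehicle-treated controls.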
# [9] = NCI Yeast Anticancer Drug Screen. Data for the CLN2oe strain (AID 163);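 note: 0% = growth of vehicle-only control cultures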; conditions: S. cerevisiae CLN2oe strain, stronger effect = higher value
# How it was run: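 Growth of a genetically modified yeast strain is measured after compound exposure and compared with cultures given vehicle alone.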
# [10] = NCI Yeast Anticancer Drug Screen. Data for the cln2 rad14 strain (AID 165);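 note: 0% = growth equal to vehicle treated cultures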; conditions: S. cerevisiae cln2 rad14 strain, stronger effect = higher value
# How it was run: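 Compounds are applied to the cln2 rad14 yeast strain, and growth is then compared with that of vehicle-treated cultures to give inhibition.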
# [11] = NCI Yeast Anticancer Drug Screen. Data for the bub3 strain (AID 167); conditions: S. cerevisiae bub3 mutant strain, stronger effect = higher value
# How it was run: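 Inhibition values come from growth of compound-treated mutant yeast normalised to vehicle-treated controls.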
# [12] = NCI Yeast Anticancer Drug Screen. Data for the wt2 strain (AID 169);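 note: 0% = growth of vehicle-treated yeast cultures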; conditions: S. cerevisiae wt2 strain growth inhibition, stronger effect = higher value
# How it was run: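 This strain belongs to a panel of yeast strains with defined genetic alterations in DNA damage repair or cell cycle control. Compounds are applied, and growth inhibition is measured against vehicle-treated cultures.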
# [13] = NCI Yeast Anticancer Drug Screen. Data for the mlh1 strain (AID 171);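 note: 0% = growth of vehicle-treated control cultures of the same strain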; conditions: S. cerevisiae mlh1 strain growth inhibition, stronger effect = higher value
# How it was run: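 Growth of the mutant yeast strain after compound exposure, expressed as inhibition relative to vehicle-only controls.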
# [14] = NCI Yeast Anticancer Drug Screen. Data for the sgs1 strain (AID 173);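 note: 0% = growth of vehicle-only control cultures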; conditions: S. cerevisiae sgs1 mutant, stronger effect = higher value
# How it was run: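 Growth of a yeast strain bearing a defined genetic alteration is measured after compound treatment. Inhibition is expressed relative to vehicle-only controls.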
# [15] = NCI Yeast Anticancer Drug Screen. Data for the mlh1 rad18 strain (AID 175); conditions: S. cerevisiae mlh1 rad18 strain growth inhibition, stronger effect = higher value
# How it was run: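 Read-out is yeast growth inhibition, calculated against vehicle-only controls. The compound was applied to a strain engineered with DNA damage repair alterations.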
# [16] = NCI Yeast Anticancer Drug Screen. Data for the rad18 strain (AID 177); conditions: S. cerevisiae rad18 mutant growth inhibition, stronger effect = higher value
# How it was run: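 Growth of the mutant yeast strain after compound exposure, normalised to vehicle-only cultures.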
# [17] = at 5.0 µM (retest, dose inferred, filed as 0.5)
# [18] = at 50.0 µM (retest, dose inferred, filed as 5.0)
smiles,measurement,setting,value
Cc1nc2ccc(N=NN(C)C)cc2[nH]1,growth inhibition,[1]; at 1.2 µM,11%
same,growth inhibition,[1]; at 3.7 µM,8%
same,growth inhibition,[1]; at 11.0 µM,3%
same,growth inhibition,[1]; at 33.0 µM,72% (active)
same,growth inhibition,[1]; at 100.0 µM,97% (active)
same,growth inhibition,[2]; at 1.2 µM,13%
same,growth inhibition,[2]; at 3.7 µM,6%
same,growth inhibition,[2]; at 11.0 µM,7%
same,growth inhibition,[2]; at 33.0 µM,25%
same,growth inhibition,[2]; at 100.0 µM,98% (active)
same,growth inhibition,[3]; at 1.2 µM,13%
same,growth inhibition,[3]; at 3.7 µM,14%
same,growth inhibition,[3]; at 11.0 µM,8%
same,growth inhibition,[3]; at 33.0 µM,51%
same,growth inhibition,[3]; at 100.0 µM,98% (active)
same,growth inhibition,[4]; at 1.2 µM,2%
same,growth inhibition,[4]; at 3.7 µM,3%
same,growth inhibition,[4]; at 11.0 µM,15%
same,growth inhibition,[4]; at 33.0 µM,99% (active)
same,growth inhibition,[4]; at 100.0 µM,99% (active)
same,growth inhibition,[5]; at 1.2 µM,22%
same,growth inhibition,[5]; at 3.7 µM,16%
same,growth inhibition,[5]; [17],-3%
same,growth inhibition,[5]; at 11.0 µM,15%
same,growth inhibition,[5]; at 33.0 µM,83% (active)
same,growth inhibition,[5]; [18],97% (active)
same,growth inhibition,[5]; at 50.0 µM,84% (active)
same,growth inhibition,[5]; at 100.0 µM,98% (active)
same,growth inhibition,[6]; at 1.2 µM,15%
same,growth inhibition,[6]; at 3.7 µM,21%
same,growth inhibition,[6]; [17],-9%
same,growth inhibition,[6]; at 11.0 µM,20%
same,growth inhibition,[6]; at 33.0 µM,98% (active)
same,growth inhibition,[6]; [18],98% (active)
same,growth inhibition,[6]; at 50.0 µM,91.3% (active)
same,growth inhibition,[6]; at 100.0 µM,98% (active)
same,growth inhibition,[7]; at 1.2 µM,4%
same,growth inhibition,[7]; at 3.7 µM,4%
same,growth inhibition,[7]; at 11.0 µM,12%
same,growth inhibition,[7]; at 33.0 µM,15%
same,growth inhibition,[7]; at 100.0 µM,97% (active)
same,growth inhibition,[8]; [17],-6%
same,growth inhibition,[8]; [18],7%
same,growth inhibition,[8]; at 50.0 µM,88.8% (active)
same,growth inhibition,[9]; at 1.2 µM,8%
same,growth inhibition,[9]; at 3.7 µM,1%
same,growth inhibition,[9]; at 11.0 µM,30%
same,growth inhibition,[9]; at 33.0 µM,96% (active)
same,growth inhibition,[9]; at 100.0 µM,96% (active)
same,growth inhibition,[10]; [17],8%
same,growth inhibition,[10]; [18],35%
same,growth inhibition,[10]; at 50.0 µM,87.5% (active)
same,growth inhibition,[11]; at 1.2 µM,-6%
same,growth inhibition,[11]; at 3.7 µM,-5%
same,growth inhibition,[11]; [17],-19%
same,growth inhibition,[11]; at 11.0 µM,-2%
same,growth inhibition,[11]; at 33.0 µM,97% (active)
same,growth inhibition,[11]; [18],98% (active)
same,growth inhibition,[11]; at 50.0 µM,87.8% (active)
same,growth inhibition,[11]; at 100.0 µM,98% (active)
same,growth inhibition,[12]; at 1.2 µM,-15%
same,growth inhibition,[12]; at 3.7 µM,4%
same,growth inhibition,[12]; at 11.0 µM,6%
same,growth inhibition,[12]; at 33.0 µM,98% (active)
same,growth inhibition,[12]; at 100.0 µM,98% (active)
same,growth inhibition,[13]; at 1.2 µM,2%
same,growth inhibition,[13]; at 3.7 µM,3%
same,growth inhibition,[13]; at 11.0 µM,15%
same,growth inhibition,[13]; at 33.0 µM,99% (active)
same,growth inhibition,[13]; at 100.0 µM,99% (active)
same,growth inhibition,[14]; at 1.2 µM,27%
same,growth inhibition,[14]; at 3.7 µM,39%
same,growth inhibition,[14]; at 11.0 µM,40%
same,growth inhibition,[14]; at 33.0 µM,49%
same,growth inhibition,[14]; at 100.0 µM,99% (active)
same,growth inhibition,[15]; [17],-7%
same,growth inhibition,[15]; [18],98% (active)
same,growth inhibition,[15]; at 50.0 µM,89% (active)
same,growth inhibition,[16]; at 1.2 µM,18%
same,growth inhibition,[16]; at 3.7 µM,23%
same,growth inhibition,[16]; at 11.0 µM,26%
same,growth inhibition,[16]; at 33.0 µM,77% (active)
same,growth inhibition,[16]; at 100.0 µM,98% (active)
CNCCCNc1c2ccccc2nc2cccc([N+](=O)[O-])c12,growth inhibition,[1]; at 1.2 µM,83% (active)
same,growth inhibition,[1]; at 3.7 µM,85% (active)
same,growth inhibition,[1]; at 11.0 µM,90% (active)
same,growth inhibition,[1]; at 33.0 µM,94% (active)
same,growth inhibition,[1]; at 100.0 µM,96% (active)
same,growth inhibition,[2]; at 1.2 µM,2%
same,growth inhibition,[2]; at 3.7 µM,28%
same,growth inhibition,[2]; at 11.0 µM,77% (active)
same,growth inhibition,[2]; at 33.0 µM,92% (active)
same,growth inhibition,[2]; at 100.0 µM,97% (active)
same,growth inhibition,[3]; at 1.2 µM,43%
same,growth inhibition,[3]; at 3.7 µM,89% (active)
same,growth inhibition,[3]; at 11.0 µM,96% (active)
same,growth inhibition,[3]; at 33.0 µM,97% (active)
same,growth inhibition,[3]; at 100.0 µM,98% (active)
same,growth inhibition,[4]; at 1.2 µM,18%
same,growth inhibition,[4]; at 3.7 µM,42%
same,growth inhibition,[4]; at 11.0 µM,72% (active)
same,growth inhibition,[4]; at 33.0 µM,94% (active)
same,growth inhibition,[4]; at 100.0 µM,97% (active)
same,growth inhibition,[5]; at 1.2 µM,73% (active)
same,growth inhibition,[5]; at 3.7 µM,82% (active)
same,growth inhibition,[5]; [17],77% (active)
same,growth inhibition,[5]; at 11.0 µM,91% (active)
same,growth inhibition,[5]; at 33.0 µM,93% (active)
same,growth inhibition,[5]; [18],95% (active)
same,growth inhibition,[5]; at 50.0 µM,84.8% (active)
same,growth inhibition,[5]; at 100.0 µM,96% (active)
same,growth inhibition,[6]; at 1.2 µM,41%
same,growth inhibition,[6]; at 3.7 µM,87% (active)
same,growth inhibition,[6]; [17],89% (active)
same,growth inhibition,[6]; at 11.0 µM,92% (active)
same,growth inhibition,[6]; at 33.0 µM,95% (active)
same,growth inhibition,[6]; [18],97% (active)
same,growth inhibition,[6]; at 50.0 µM,91% (active)
same,growth inhibition,[6]; at 100.0 µM,97% (active)
same,growth inhibition,[7]; at 1.2 µM,84% (active)
same,growth inhibition,[7]; at 3.7 µM,93% (active)
same,growth inhibition,[7]; at 11.0 µM,96% (active)
same,growth inhibition,[7]; at 33.0 µM,96% (active)
same,growth inhibition,[7]; at 100.0 µM,97% (active)
same,growth inhibition,[8]; [17],87% (active)
same,growth inhibition,[8]; [18],96% (active)
same,growth inhibition,[8]; at 50.0 µM,91.2% (active)
same,growth inhibition,[9]; at 1.2 µM,-1%
same,growth inhibition,[9]; at 3.7 µM,28%
same,growth inhibition,[9]; at 11.0 µM,80% (active)
same,growth inhibition,[9]; at 33.0 µM,93% (active)
same,growth inhibition,[9]; at 100.0 µM,97% (active)
same,growth inhibition,[10]; [17],77% (active)
same,growth inhibition,[10]; [18],95% (active)
same,growth inhibition,[10]; at 50.0 µM,91.3% (active)
same,growth inhibition,[11]; at 1.2 µM,-12%
same,growth inhibition,[11]; at 3.7 µM,38%
same,growth inhibition,[11]; [17],21%
same,growth inhibition,[11]; at 11.0 µM,92% (active)
same,growth inhibition,[11]; at 33.0 µM,98% (active)
same,growth inhibition,[11]; [18],96% (active)
same,growth inhibition,[11]; at 50.0 µM,85.8% (active)
same,growth inhibition,[11]; at 100.0 µM,99% (active)
same,growth inhibition,[12]; at 1.2 µM,2%
same,growth inhibition,[12]; at 3.7 µM,23%
same,growth inhibition,[12]; at 11.0 µM,86% (active)
same,growth inhibition,[12]; at 33.0 µM,97% (active)
same,growth inhibition,[12]; at 100.0 µM,99% (active)
same,growth inhibition,[13]; at 1.2 µM,18%
same,growth inhibition,[13]; at 3.7 µM,42%
same,growth inhibition,[13]; at 11.0 µM,72% (active)
same,growth inhibition,[13]; at 33.0 µM,94% (active)
same,growth inhibition,[13]; at 100.0 µM,97% (active)
same,growth inhibition,[15]; [17],88% (active)
same,growth inhibition,[15]; [18],96% (active)
same,growth inhibition,[15]; at 50.0 µM,85.3% (active)
same,growth inhibition,[16]; at 1.2 µM,92% (active)
same,growth inhibition,[16]; at 3.7 µM,95% (active)
same,growth inhibition,[16]; at 11.0 µM,93% (active)
same,growth inhibition,[16]; at 33.0 µM,95% (active)
same,growth inhibition,[16]; at 100.0 µM,96% (active)
